Most compounds without a hit are left out; they make up all but 1.2% or so of the library.
RGS8-Gao: human RGS8-Galphao interaction regulation; 0.34% of 220,000 active; multiplexed bead flow cytometry, RGS8-Galphao binding; actives lie on both sides; AID 1423; P09471; response (percent of control binding), % at 10 µM; in the data active = response below about 60% or above about 140%; inactive = in between;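 also: Galphao activated as the GDP aluminium fluoride complex binding bead-coupled RGS8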
Target sequence (P09471 whole entry, looked up): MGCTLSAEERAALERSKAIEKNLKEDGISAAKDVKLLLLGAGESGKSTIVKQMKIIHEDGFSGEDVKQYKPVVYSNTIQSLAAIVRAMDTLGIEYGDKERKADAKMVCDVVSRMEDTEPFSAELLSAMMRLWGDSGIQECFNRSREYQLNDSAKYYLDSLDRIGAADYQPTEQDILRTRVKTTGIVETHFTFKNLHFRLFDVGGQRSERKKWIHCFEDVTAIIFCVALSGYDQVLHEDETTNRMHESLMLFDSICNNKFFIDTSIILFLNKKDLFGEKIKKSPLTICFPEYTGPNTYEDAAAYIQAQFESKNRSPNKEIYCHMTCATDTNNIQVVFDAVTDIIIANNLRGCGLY
RGS7-Gao: regulators of human RGS7-Galphao interaction; P09471; AID 1439; 0.35% of 220,000 active; binding response (% of control), % at 10 µM; Multiplexed bead flow cytometry, RGS7-Galphao binding; actives lie on both sides; in the data active = binding response below about 49% or above about 150%; inconclusive = no clear call, values can overlap the other calls; inactive = in between;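 also: fluorescent Galphao held in activated GDP-AlF4 state binding bead-coupled RGS7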
GSH bead fluor: GSH bead compound fluorescence profile | 0.25% of 190,000 active | GSH beads flow cytometry, compound fluorescence 488/530 nm; hits give high values | AID 1776 | fluorescence (KMESF) at 10 µM; in the data active = fluorescence above about 89;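 also: glutathione beads carrying GST-tagged Bcl family fusion proteins plus one bare bead set; values are compound well signal with DMSO vehicle wells as background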
RGS16-Gao HTS: regulators of human RGS16-Galphao interaction | O15492+P09471 | bead-based flow cytometry RGS16-Galphao binding, fluorescence; actives lie on both sides | binding response (% of control), % at 10 µM | 0.38% of 220,000 active;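 also: Galphao activated by GDP with aluminum fluoride before binding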
Avidin fluor: compound fluoresces at 488/530 nm on avidin beads; compound fluorescence 488/530 nm, flow cytometry; hits give high values; fluorescence (KMESF) at 10 µM; 0.38% of 220,000 active; in the data active = fluorescence above about 47
RGS4-Gao reg: human RGS4-Galphao interaction regulation; binding response (% of control), % at 10 µM; 0.33% of 220,000 active; P09471; Multiplexed bead flow cytometry, RGS4-Galphao binding; actives lie on both sides; in the data active = binding response below about 49% or above about 150%; inactive = in between;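 also: fluorescent Galphao activated with aluminum fluoride binding bead-coupled RGS4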
RGS-Gao: modulates binding between human RGS4 and Galphao. 99% of 1,600 active. AID 1504. RGS4–Galpha-o binding response, % at 10 µM. shares compounds with RGS16-Gao HTS. multiplexed bead flow cytometry, RGS–Galpha-o binding;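 also: fluorescently labeled Galpha-o bound to GDP with aluminium fluoride binding biotinylated RGS beads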
Target sequence (P09471 whole entry, looked up): as above
Target sequence (P49798 whole entry, looked up): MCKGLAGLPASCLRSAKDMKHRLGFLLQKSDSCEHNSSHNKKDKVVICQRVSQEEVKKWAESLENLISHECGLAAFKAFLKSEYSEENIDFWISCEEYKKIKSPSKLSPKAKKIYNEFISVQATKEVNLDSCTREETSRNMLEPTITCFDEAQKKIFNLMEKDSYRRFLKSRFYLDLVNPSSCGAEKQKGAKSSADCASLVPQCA
Biotin-avidin: biotin-avidin bead binding disruption counter-screen; shares compounds with RGS16-Gao HTS; streptavidin beads, fluorescein-biotin binding, flow cytometry; inhibition, % at 10 µM; 1,700 tested, under 10 active; AID 1783;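 active = inhibition above 50%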;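 also: median green fluorescence of gated singlet beads compared with DMSO control wells; 0% = DMSO wells and 100% = complete loss of bead fluorescence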
RGS8-Gao confirm: confirmation of regulators of human RGS8-Galphao interaction; shares compounds with RGS16-Gao HTS; bead-based flow cytometry RGS8-Galphao binding, fluorescence; actives lie on both sides; binding response (% of control), % at 10 µM; 3% of 1,700 active; AID 1836; in the data active = binding response below about 72% or above about 130%; inactive = in between;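 also: Galphao activated as GDP AlF4 complex before binding bead RGS8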
RGS7-Gao single: RGS7-Galphao interaction regulation, single point confirmation; shares compounds with RGS16-Gao HTS; bead-based flow cytometry RGS7-Galphao binding; actives lie on both sides; response (percent of control binding), % at 10 µM; 7.8% of 1,700 active; in the data active = response below about 75% or above about 130%; inactive = in between;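 also: fluorescent Galphao activated with GDP and aluminum fluoride binding bead-coupled RGS7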
RGS16-Gao conf: confirmation of regulators of human RGS16-Galphao interaction; shares compounds with RGS16-Gao HTS; bead-based flow cytometry, RGS16-Galphao binding; actives lie on both sides; response (% of control binding), % at 10 µM; 4% of 1,700 active; in the data active = response below about 74% or above about 130%; inactive = in between;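 also: Galphao activated as the GDP aluminium fluoride complex binding bead-coupled RGS16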
RGS4-Gao confirm: confirmation of regulators of human RGS4-Galphao interaction; shares compounds with RGS16-Gao HTS; RGS4-Galphao binding, multiplexed bead flow cytometry; actives lie on both sides; binding response (% of control), % at 10 µM; 4% of 1,700 active; AID 1840; in the data active = binding response below about 74% or above about 130%; inactive = in between
RGS19-Gao single: RGS19-Galphao interaction regulation, single point confirmation. 5% of 1,700 active. AID 1841. shares compounds with RGS16-Gao HTS. bead-based flow cytometry RGS19-Galphao binding; actives lie on both sides. response (percent of control binding), % at 10 µM; in the data active = response below about 50% or above about 160%; inactive = in between;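 also: 100% = no compound control and 0% = blank background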
* = called active by the depositor; ? = inconclusive; / = not tested or not shown; [ ] = another dose, or the depositor's remark. Unless noted, no rule for the calls is given here.

SMILES	RGS8-Gao	RGS7-Gao	GSH bead fluor	RGS16-Gao HTS	Avidin fluor	RGS4-Gao reg	RGS-Gao	Biotin-avidin	RGS8-Gao confirm	RGS7-Gao single	RGS16-Gao conf	RGS4-Gao confirm	RGS19-Gao single
Cc1ccc(S(=O)(=O)N(C)C)cc1NC(=O)c1cc(C(C)(C)C)nn1Cc1ccccc1	100.3	?	/	100.5	6	100.4	/	/	/	/	/	/	/
COC(=O)Cc1cc(=O)[nH]c(/N=C(\N)Nc2ccc(C(C)C)cc2)n1	102.5	99.5	15	106.4	14	101.2	/	/	/	/	/	/	/
Cc1c(C(=O)NCc2ccc3c(c2)OCO3)oc2ccccc12	69.8	88.5	59	22.2*	4	92.5	92.5*	-0.6	106.5	104.7	111.0	103.8	118.2
COc1ccc(-c2ccc(SCC(=O)N3CCCC3)nn2)cc1OC	98.9	94.2	11	104.3	19	97.2	/	/	/	/	/	/	/
COc1ccc(-c2nc(-n3c(C)c(C(C)=O)c(C(C)=O)c3C)sc2C)cc1	56.5*	43.7*	20	39.9	3	47.4*	/	-1.3	102.3	103.6	101.1	105.0	97.7
Cc1cccc(C)c1OCC(O)CNC(C)C (stereo unspecified)	87.7	99.9	40	37.1	2	98.3	/	/	/	/	/	/	/
CC(=O)Nc1ccc(NC(=S)Nc2ccccc2)cc1	/	/	17	/	/	/	/	1.6	102.6	108.6	102.7	105.7	103.8
CC1=C(C(=O)NCc2ccccc2)C(c2cccs2)n2ncnc2N1 (stereo unspecified)	79.1	80.7	4	-63.1*	3	69.4	69.4*	0.6	98.4	99.8	101.1	100.1	102.0
COc1ccc(C(=O)NC(=O)Nc2ncccc2C)cc1	69.9	73.7	48	2.9*	2	77.2	77.2*	-1.1	102.0	106.8	103.6	102.9	100.0
O=C(CO/N=C/c1ccc(OC(F)F)cc1)NC1CCCCCC1	99.2	?	14	96.1	9	98.7	/	/	/	/	/	/	/
CC12CCC(C(=O)Nc3ccc(Cl)cc3)([C@H](Br)C1=O)C2(C)C (stereo partly specified)	/	/	/	/	/	/	/	-0.3	101.2	106.8	103.1	99.8	105.0
COCc1nnc(NC(=O)c2ccc(NC(C)=O)cc2)s1	63.9	53.2	67	50.2	3	45.9*	/	-2.3	103.7	100.3	108.0	100.3	81.3
CCOC(=O)Cc1csc(NC(=O)c2cc3c(s2)CCCC3)n1	100.8	111.9	15	101.2	10	104.8	/	/	/	/	/	/	/
CC(=O)NC(=S)Nc1ccc(NC(=O)COc2ccc(Cl)cc2Cl)cc1	98.1	184.4*[activator]	3	100.0	78*	150.3*[activator]	/	1.8	99.9	97.1	95.3	98.8	92.9
CC(=O)/C(=N/Nc1ccccc1)Sc1nnc(C(O)c2ccccc2)n1-c1ccccc1 (stereo unspecified)	84.8	96.0	15	17.7*	8	99.1	99.1*	0.0	95.4	105.3	99.3	101.3	105.9
Cc1cccc(C)c1NC(=O)CSC(=O)c1sc2ccccc2c1Cl	22.2*	?	/	-2.1*	-1	-6.1*	/	-1.2	98.7	96.9	97.2	99.8	92.2
Cc1ccc(NC(=O)c2cc(S(=O)(=O)N3CCOCC3)c(Br)s2)cc1	103.9	107.9	15	116.4	16	107.8	/	/	/	/	/	/	/
CCOc1ccc(-c2nnc(-c3ccc(OC)cc3)o2)cc1	14.5*	17.5*	10	11.5*	2	23.9*	/	0.3	99.5	91.9	95.0	94.0	94.4
c1ccc(-c2csc3ncnc(NCc4ccccn4)c23)cc1	127.8	?	/	147.1	6	153.1*[activator]	/	-0.9	102.0	101.5	99.6	102.7	91.0
Cc1cc(C)cc(Nc2cnn(C34CC5CC(CC(CC(=O)O)(C5)C3)C4)c(=O)c2Cl)c1	/	/	33	/	/	90.9	/	1.5	102.8	104.9	101.8	101.9	100.1
CCCc1cc(=O)[nH]c(SCC(=O)Nc2ccc3c(c2)CCC3)n1	101.7	99.6	13	112.7	11	102.7	/	/	/	/	/	/	/
C=CCN(C(=O)Nc1ccc(F)cc1)C1CC(=O)N(c2ccc(OC)cc2)C1=O (stereo unspecified)	158.5*[activator]	125.3	8	349.6	6	133.6	133.6*	0.4	98.1	102.9	101.4	105.3	104.1
COc1cccc(N/C=C/C(=O)c2ccc(Cl)cc2)c1	81.5	94.6	6	65.5	1	88.6	/	/	/	/	/	/	/
COc1ccc(CCNC(=O)c2ccc(=O)[nH]n2)cc1OC	100.0	102.7	41	106.5	7	103.6	/	/	/	/	/	/	/
COc1ccc(-c2cc(CNS(=O)(=O)c3ccc(F)cc3)on2)cc1	94.1	?	19	96.6	10	95.4	/	/	/	/	/	/	/
O=C(O)c1nccnc1C(=O)NCCc1c[nH]c2ccccc12	102.5	?	9	101.2	12	101.0	/	/	/	/	/	/	/
CC(=O)c1ccc(NC(=O)C(C)OC(=O)c2ccc3c(c2)nc(C)n3-c2ccccc2)cc1 (stereo unspecified)	132.1	110.1	13	218.8*[activator]	6	111.6	111.6*	-1.0	104.3	102.9	105.8	104.6	111.7
Cc1c(Br)c([N+](=O)[O-])nn1CC(=O)N1CCc2ccccc2C1	74.7	98.6	6	24.3*	1	97.4	97.4*	-1.4	102.0	96.9	97.2	100.3	90.2
COc1cccc(-n2c(SCc3cc(=O)oc4cc(O)c(O)cc34)nc3ccccc3c2=O)c1	99.0	98.5	10	99.9	17	99.9	/	/	/	/	/	/	/
CCOCCN(C(=O)c1ccccc1Cl)c1cccc(C)c1C	102.3	?	/	153.4	85*	165.3*[activator]	/	0.1	100.2	99.3	99.1	98.4	88.0

Screening results (PubChem BioAssay)
